The structures appear in SMILES notation. In all, about 39,000 compounds went through this assay and about 1,500 (3.8%) were called active. For the sample, actives were picked, then their nearest neighbours and some compounds at random.

The assay concerns HSkMC (human skeletal muscle cells). Briefly: cytotoxicity call (relative viability < 0.9). Conditions: 10 µM.
On to `COc1ccc(S(=O)(=O)Nc2ccc3c(c2)C(=O)N([C@H](C)CO)C[C@H](C)[C@H](CN(C)S(C)(=O)=O)OCCCC[C@@H](C)O3)cc1`, for which the cytotoxicity call was “inactive”.

Regarding `CCCC#Cc1cnc2c(c1)C(=O)N([C@H](C)CO)C[C@@H](C)[C@H](CN(C)S(=O)(=O)c1cccc(OC)c1)O2`, the cytotoxicity call was “inactive”.

With `COc1ccccc1CNC(=O)C[C@H]1CC[C@H]2[C@@H](COC[C@H](O)CN2C(=O)Nc2ccc(F)cc2)O1`, the cytotoxicity call was “inactive”.

On to `COc1ccc(CCNS(=O)(=O)c2cn(C)c(=O)n(C)c2=O)cc1`, for which the cytotoxicity call was “inactive”.

As to `C[C@@H]1CN([C@@H](C)CO)S(=O)(=O)c2ccc(C#CC3(O)CCCC3)cc2O[C@@H]1CN(C)C(=O)Nc1cccc(F)c1`, the cytotoxicity call is “inactive”.

As to `C[C@@H]1CCCCO[C@@H](CN(C)C(=O)c2ccccc2)[C@@H](C)CN([C@H](C)CO)C(=O)c2cc(NC(=O)Nc3ccc(C(F)(F)F)cc3)ccc2O1`, the cytotoxicity call was “inactive”.

Turning to `CCCNc1nc(=O)c(C)n[nH]1`, the cytotoxicity call is “inactive”.

Take `COc1ccc(S(=O)(=O)N(C)C[C@H]2Oc3ccc(NS(=O)(=O)c4ccc(C)cc4)cc3C(=O)N([C@H](C)CO)C[C@@H]2C)cc1`: the cytotoxicity call was “inactive”.

For `C[C@@H]1CN([C@@H](C)CO)C(=O)Cc2cc(NC(=O)Nc3ccc(C(F)(F)F)cc3)ccc2O[C@H]1CN(C)C(=O)Nc1ccc(F)cc1`, the cytotoxicity call was “inactive”.

With `CCS(=O)(=O)NCC[C@@H]1CC[C@@H](NC(=O)Cc2ccccn2)[C@H](CO)O1`, the cytotoxicity call is “inactive”.

As to `O=C(C[C@H]1C[C@H]2c3cc(NC(=O)NC4CCCC4)ccc3O[C@H]2[C@H](CO)O1)NCc1ccc(-c2ccccc2)cc1`, the cytotoxicity call was “inactive”.

With `O=C(O)CCNC(=O)c1cccc([N+](=O)[O-])c1`, the cytotoxicity call was “inactive”.

On to `C[C@@H]1CN([C@@H](C)CO)C(=O)c2cc(NC(=O)Nc3ccc(C(F)(F)F)cc3)ccc2O[C@H]1CN(C)Cc1ccc(C(F)(F)F)cc1`, for which the cytotoxicity call is “active”.

Consider `COc1ccc(S(=O)(=O)N2c3ccc(Cl)cc3[C@](O)(c3ccccc3Cl)[C@@H]2C(=O)N2CCC[C@H]2C(N)=O)cc1OC`, for which the cytotoxicity call is “inactive”.

Regarding `C[C@@H]1CCCCO[C@@H](CN(C)C(=O)Nc2ccc(F)cc2)[C@@H](C)CN([C@@H](C)CO)C(=O)c2cc(NC(=O)Nc3ccc(F)cc3)ccc2O1`, the cytotoxicity call was “inactive”.

Turning to `C[C@H]1CN([C@@H](C)CO)S(=O)(=O)c2ccc(C#CC(C)(C)O)cc2O[C@H]1CN(C)C(=O)C1CCCCC1`, the cytotoxicity call is “inactive”.

As to `C[C@@H]1CN([C@H](C)CO)S(=O)(=O)c2ccc(-c3ccc(C(=O)N(C)C)cc3)cc2O[C@@H]1CN(C)C(=O)C1CC1`, the cytotoxicity call was “inactive”.

As to `COc1ccc(S(=O)(=O)Nc2ccc3c(c2)C(=O)N([C@H](C)CO)C[C@H](C)[C@@H](CN(C)C(=O)NC(C)C)O3)cc1`, the cytotoxicity call is “inactive”.

Take `C[C@H](CO)N1C[C@H](C)[C@H](CN(C)Cc2ccc(Oc3ccccc3)cc2)Oc2ccc(NC(=O)c3ccncc3)cc2C1=O`: the cytotoxicity call is “inactive”.

Regarding `C#CCN([C@H](/C=C/C1CC1)[C@@H](O)Cc1ccccc1)[C@@H](Cc1ccc(-n2cc(CCC(=O)NO)nn2)cc1)C(=O)OC`, the cytotoxicity call was “inactive”.

Take `C[C@H](CO)N1C[C@H](C)[C@H](CN(C)S(=O)(=O)c2ccc(F)cc2)Oc2ccc(NC(=O)Nc3ccc(C(F)(F)F)cc3)cc2C1=O`: the cytotoxicity call was “active”.

In the case of `C[C@@H]1CN([C@H](C)CO)C(=O)c2cc(NC(=O)Nc3ccc4c(c3)OCO4)ccc2O[C@@H]1CN(C)Cc1ccc(Oc2ccccc2)cc1`, the cytotoxicity call was “active”.

On to `CCNC(=S)N1CCC[C@H](C(N)=O)C1`, for which the cytotoxicity call is “inactive”.

With `Cc1ccc(S(=O)(=O)N[C@H]2C=C[C@H](CC(=O)NCCN3CCCCC3)O[C@@H]2CO)cc1`, the cytotoxicity call was “inactive”.

Consider `O=C(C[C@@H]1C=C[C@H](NC(=O)c2ccncc2)[C@@H](CO)O1)NCc1ccncn1`, for which the cytotoxicity call is “inactive”.

For `C[C@H](NC(=O)[C@@H]1N[C@@H]2c3ccc(-c4ccc(C(=O)N(C)C)cc4)c(=O)n3C[C@@H]2[C@H]1CO)c1ccccc1`, the cytotoxicity call is “inactive”.

With `CN(C)c1ccc(C(=C2C=CC(=[N+](C)C)C=C2)c2ccc(N(C)C)cc2)cc1.[Cl-]`, the cytotoxicity call was “active”.

`Cc1noc(C)c1S(=O)(=O)N(C)C[C@H]1Oc2c(NC(=O)NC3CCCCC3)cccc2C(=O)N([C@H](C)CO)C[C@@H]1C`: the cytotoxicity call is “inactive”.

Regarding `C[C@H](CO)N1C[C@H](C)[C@@H](CN(C)C(=O)c2ccccn2)Oc2cc(C#Cc3ccc(F)cc3)ccc2S1(=O)=O`, the cytotoxicity call is “inactive”.

Regarding `C[C@@H]1CCCCO[C@H](CN(C)C(=O)Nc2cccc3ccccc23)[C@H](C)CN([C@H](C)CO)C(=O)c2cc(NS(C)(=O)=O)ccc2O1`, the cytotoxicity call is “inactive”.

With `CC(C)NC(=O)Nc1cccc2c1O[C@H](CN(C)C(=O)NC1CCCCC1)[C@H](C)CN([C@@H](C)CO)C2=O`, the cytotoxicity call was “inactive”.

As for `Cc1ccc(S(=O)(=O)Nc2ccc3c(c2)CC(=O)N([C@H](C)CO)C[C@@H](C)[C@H](CN(C)Cc2ccc(Cl)c(Cl)c2)O3)cc1`, the cytotoxicity call is “inactive”.

On to `Cc1ccc2c(Cl)cc(Cl)c(O)c2n1`, for which the cytotoxicity call is “inactive”.

For `CC(=O)Nc1ncc([N+](=O)[O-])s1`, the cytotoxicity call is “inactive”.

On to `Cc1coc(C)c1C(=O)O[C@@H]1O[C@@H](C)[C@H](O)[C@@H](O)[C@H]1O`, for which the cytotoxicity call was “active”.

`CN1CCN(C(=O)C[C@H]2C[C@H]3c4cc(NC(=O)c5ccc6c(c5)OCO6)ccc4O[C@H]3[C@@H](CO)O2)CC1`: the cytotoxicity call was “inactive”.

With `N[C@@H]1CC[C@@H](c2ccc(Cl)c(Cl)c2)c2ccccc21`, the cytotoxicity call is “active”.

Regarding `COc1ccc(S(=O)(=O)Nc2cccc3c2O[C@@H](CN(C)S(=O)(=O)c2ccccc2)[C@@H](C)CN([C@H](C)CO)C3=O)cc1`, the cytotoxicity call is “inactive”.

As to `C[C@H]1CN([C@@H](C)CO)C(=O)c2cc(C#CCN(C)C)cnc2O[C@@H]1CN(C)C(=O)Nc1ccccc1F`, the cytotoxicity call is “inactive”.

As to `C[C@@H]1CCCCO[C@@H](CN(C)C(=O)CCC(F)(F)F)[C@H](C)CN([C@@H](C)CO)C(=O)c2cc(NS(=O)(=O)c3cccs3)ccc2O1`, the cytotoxicity call was “inactive”.

As for `C[C@@H]1CN([C@@H](C)CO)C(=O)c2cccc(NC(=O)c3ccncc3)c2O[C@H]1CN(C)Cc1ccc(-c2ccccc2)cc1`, the cytotoxicity call was “inactive”.

As to `C[C@H]1CCCCO[C@H](CN(C)Cc2ccc(Cl)c(Cl)c2)[C@@H](C)CN([C@@H](C)CO)C(=O)c2cc(NC(=O)Nc3ccccc3)ccc2O1`, the cytotoxicity call is “inactive”.

Consider `CCc1nc2ccc(C(=O)NCc3ccc4c(c3)OCO4)cn2c1N(CC)Cc1cccc(Br)c1`, for which the cytotoxicity call was “inactive”.

Take `O=C(C[C@H]1C[C@@H]2c3cc(NC(=O)c4cccnc4)ccc3O[C@@H]2[C@H](CO)O1)NCc1cc(F)ccc1F`: the cytotoxicity call is “inactive”.

Consider `C[C@@H]1CCCCO[C@H](CN(C)Cc2ccccc2)[C@@H](C)CN([C@H](C)CO)C(=O)c2cc(NS(=O)(=O)c3ccccc3)ccc2O1`, for which the cytotoxicity call was “inactive”.

As for `C[C@H]1CN([C@@H](C)CO)C(=O)c2cccc(NC(=O)Nc3ccc(C(F)(F)F)cc3)c2O[C@H]1CN(C)C(=O)NC1CCCCC1`, the cytotoxicity call was “inactive”.

In the case of `C[C@H]1CN([C@@H](C)CO)S(=O)(=O)c2ccc(C#Cc3cccc(F)c3)cc2O[C@@H]1CN(C)S(=O)(=O)c1cn(C)cn1`, the cytotoxicity call was “inactive”.

`CC[C@@H](C)N1C(=O)CC[C@H]1C(=O)O`: the cytotoxicity call was “inactive”.

Take `COc1ccc(CN(C)C[C@H]2Oc3ccc(NC(=O)Nc4cccc5ccccc45)cc3CC(=O)N([C@@H](C)CO)C[C@H]2C)cc1`: the cytotoxicity call is “inactive”.

For the compound `C[C@H](CO)N1C[C@H](C)[C@H](CN(C)C(=O)Cc2ccncc2)Oc2cc(C#CC3(O)CCCC3)ccc2S1(=O)=O`, the cytotoxicity call is “inactive”.

For the compound `CN(C)CC#Cc1ccc([C@@H]2[C@H](CO)N3CCCCN(C(=O)CN(C)C)C[C@@H]23)cc1`, the cytotoxicity call is “inactive”.

As to `COc1ccc(CN(C)C[C@H]2OCCCC[C@H](C)Oc3ccc(NC(=O)Nc4cccc5ccccc45)cc3C(=O)N([C@H](C)CO)C[C@H]2C)cc1`, the cytotoxicity call was “active”.

As to `O=C(NCCN1CCCC1)[C@H]1[C@H](CO)[C@H]2Cn3c(cccc3=O)[C@@H]1N2C(=O)c1ccccc1`, the cytotoxicity call was “inactive”.

On to `COC(=O)C(Cc1ccccc1)NC(=O)C(N)CC(=O)O` (stereo not given), for which the cytotoxicity call is “inactive”.

On to `COc1ccc(S(=O)(=O)Nc2ccc3c(c2)C(=O)N([C@H](C)CO)C[C@H](C)[C@H](CN(C)C(=O)c2ccccc2)OCCCC[C@@H](C)O3)cc1`, for which the cytotoxicity call was “inactive”.

Turning to `C[C@@H]1CN([C@H](C)CO)C(=O)c2cc(NC(=O)Nc3ccccc3)ccc2O[C@@H](C)CCCCO[C@@H]1CN(C)Cc1ccc(Cl)c(Cl)c1`, the cytotoxicity call was “inactive”.

Turning to `C=CC[C@@H](CC(=O)N(CCO)Cc1ccccc1)C(=O)N[C@H](COC(=O)[C@@H](CC=C)Cc1ccc(F)cc1)Cc1c[nH]c2ccccc12`, the cytotoxicity call was “active”.

`Cc1ncc(NC(=O)c2ccc(CN3CCN(C)CC3)c(C(F)(F)F)c2)cc1Nc1nccc(-c2cccnc2)n1`: the cytotoxicity call was “inactive”.

As for `Cc1ccc(S(=O)(=O)Nc2ccc3c(c2)C(=O)N([C@H](C)CO)C[C@@H](C)[C@@H](CN(C)S(C)(=O)=O)O3)cc1`, the cytotoxicity call was “inactive”.

Take `COc1ccc(CNC(=S)NCCO)cc1`: the cytotoxicity call was “inactive”.

As for `C[C@H](CO)N1C[C@H](C)[C@H](CN(C)Cc2ccc(-c3ccccc3)cc2)Oc2ccc(NC(=O)Nc3ccc(C(F)(F)F)cc3)cc2CC1=O`, the cytotoxicity call was “active”.

Consider `C[C@H]1CN([C@@H](C)CO)C(=O)c2cc(-c3ccc(C(=O)N(C)C)cc3)cnc2O[C@@H]1CN(C)C(=O)c1ccncc1`, for which the cytotoxicity call was “inactive”.

As to `C[C@H](CO)N1C[C@H](C)[C@@H](CN(C)C(=O)Nc2ccc(C(F)(F)F)cc2)Oc2c(NS(=O)(=O)c3ccc(Cl)cc3)cccc2C1=O`, the cytotoxicity call is “inactive”.

Consider `Cc1ccc(S(=O)(=O)Nc2ccc3c(c2)CC(=O)N([C@@H](C)CO)C[C@H](C)[C@H](CN(C)CC2CC2)O3)cc1`, for which the cytotoxicity call is “inactive”.

In the case of `C[C@H]1CN([C@@H](C)CO)C(=O)Cc2cc(NC(=O)Cn3cnnn3)ccc2O[C@H]1CN(C)Cc1ccncc1`, the cytotoxicity call is “inactive”.

Consider `C[C@@H]1CN([C@H](C)CO)C(=O)c2cc(NC(=O)Nc3ccccc3)ccc2O[C@@H](C)CCCCO[C@H]1CN(C)Cc1ccncc1`, for which the cytotoxicity call was “inactive”.

`COC(=O)C[C@](O)(CCCC(C)(C)O)C(=O)O[C@@H]1C(OC)=C[C@]23CCCN2CCc2cc4c(cc2[C@H]13)OCO4`: the cytotoxicity call is “active”.

For `C[C@H]1CN([C@@H](C)CO)C(=O)Cc2cc(NC(=O)Cc3ccccc3)ccc2O[C@@H]1CN(C)Cc1ccc(C(F)(F)F)cc1`, the cytotoxicity call was “active”.

For `C[C@H](CO)N1C[C@H](C)[C@H](CN(C)S(C)(=O)=O)Oc2ccc(NC(=O)Nc3ccccc3)cc2CC1=O`, the cytotoxicity call was “active”.

As to `COc1ccc(NC(=O)Nc2ccc3c(c2)C(=O)N([C@H](C)CO)C[C@H](C)[C@@H](CN(C)Cc2ccc(Oc4ccccc4)cc2)O3)cc1`, the cytotoxicity call was “inactive”.

Turning to `COc1ccc(CN(C)C[C@@H]2OCCCC[C@H](C)Oc3ccc(NC(=O)C4CCCCC4)cc3C(=O)N([C@@H](C)CO)C[C@@H]2C)cc1`, the cytotoxicity call is “inactive”.

`C[C@H]1CN([C@@H](C)CO)C(=O)Cc2cc(NC(=O)Cc3cn(C)c4ccccc34)ccc2O[C@@H]1CN(C)Cc1ccc(Oc2ccccc2)cc1`: the cytotoxicity call was “inactive”.

With `Cc1ccc(S(=O)(=O)N(C)C[C@@H]2Oc3c(NC(=O)Nc4ccc(C(F)(F)F)cc4)cccc3C(=O)N([C@@H](C)CO)C[C@H]2C)cc1`, the cytotoxicity call is “inactive”.

On to `C[C@H]1CCCCO[C@@H](CN(C)Cc2ccc(C(=O)O)cc2)[C@@H](C)CN([C@@H](C)CO)C(=O)c2cc(NC(=O)c3ccccc3)ccc2O1`, for which the cytotoxicity call is “inactive”.

In the case of `C[C@@H]1CCCCO[C@@H](CN(C)Cc2ccc(Cl)c(Cl)c2)[C@@H](C)CN([C@H](C)CO)C(=O)c2cc(N(C)C)ccc2O1`, the cytotoxicity call is “inactive”.
